# From PubChem BioAssay
# Compounds with a hit are over-represented: about 1.8% of the library has one in this group of screens.
# VLA-4 inh: inhibition in human VLA-4 binding assay, primary screen, VLA-4 allosteric modulator project, MLPCN library, flow cytometry, VLA-4 expressing cells | inhibition, % (about 7 µM as worked out from the volumes in the protocol) | AID 2557, 2010 | Integrin alpha-4 (Homo sapiens), P13612 | ligand binding flow cytometry | hit rate 0.2% among 330,000; in the data active = inhibition above about 50%
# A3A deaminase: APOBEC3A ssDNA deaminase inhibitors, primary screen, selectivity assay for APOBEC3G inhibitor project, biochemical, FAM/TAMRA oligo cleavage fluorescence. DNA dC->dU-editing enzyme APOBEC-3A (Homo sapiens), P31941. recombinant A3A, FAM/TAMRA ssDNA deamination fluorescence. inhibition, % at 20 µM. hit rate 0.41% among 330,000;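 active = at least 40% inhibition at 20 µM here, with at most 30% in a related deaminase screen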;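 also: plate controls were A3A with DMSO for no effect and wells lacking A3A enzyme for full effect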
# Target sequence (P31941 whole entry, looked up): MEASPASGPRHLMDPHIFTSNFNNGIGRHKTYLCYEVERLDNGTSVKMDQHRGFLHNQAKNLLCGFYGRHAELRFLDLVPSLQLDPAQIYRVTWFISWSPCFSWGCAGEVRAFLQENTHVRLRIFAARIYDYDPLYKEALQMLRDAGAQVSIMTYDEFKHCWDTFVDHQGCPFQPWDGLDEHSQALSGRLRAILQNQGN
# A3G deaminase: APOBEC3G DNA deaminase inhibitors, primary screen, biochemical, fluorescence, single-stranded DNA substrate, uHTS; DNA dC->dU-editing enzyme APOBEC-3G (Homo sapiens), Q9HC16; recombinant A3G, ssDNA deamination FAM/TAMRA fluorescence; inhibition, % at 20 µM; hit rate 0.28% among 330,000;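 active = inhibition of at least 40% at 20 µM, with no more than 30% in the related APOBEC3A deaminase screen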;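 also: plate controls were DMSO wells with A3G for no effect and wells lacking A3G enzyme for full effect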
# Target sequence (Q9HC16 whole entry, looked up): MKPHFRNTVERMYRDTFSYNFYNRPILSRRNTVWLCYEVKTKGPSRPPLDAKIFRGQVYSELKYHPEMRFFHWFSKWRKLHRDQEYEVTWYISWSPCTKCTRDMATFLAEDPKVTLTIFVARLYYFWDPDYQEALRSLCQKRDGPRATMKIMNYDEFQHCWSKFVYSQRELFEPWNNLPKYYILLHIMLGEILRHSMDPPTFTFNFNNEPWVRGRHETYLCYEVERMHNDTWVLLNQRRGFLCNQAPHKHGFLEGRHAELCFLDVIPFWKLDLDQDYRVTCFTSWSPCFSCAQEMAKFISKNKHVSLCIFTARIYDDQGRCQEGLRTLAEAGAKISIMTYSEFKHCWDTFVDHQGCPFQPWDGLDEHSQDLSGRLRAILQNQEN
# beta cell repl: inducers of MIN6 beta-cell proliferation, primary screen, ATP luminescence, uHTS; AID 2380, 2010; MIN6 cells proliferation, ATPlite luminescence, 48 h; cells starved in 0.2% serum; 100% = growth in 10% serum; proliferation, % at 10 µM; hit rate 0.29% among 330,000;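 active = compounds whose signal lies at least 3.5 SD above the mean of all wells on their plate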;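 also: 0% = DMSO-treated cells in low-serum medium and 100% = 10% serum control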
# NRP1-CendR mod: modulators of CendR peptide binding to NRP-1, primary screen, biochemical, fluorescence polarization, uHTS | FAM-RPARPAR peptide binding to NRP-1 | Neuropilin-1 (Homo sapiens), O14786 | inhibition, % at 25 µM | hit rate 0.85% among 360,000 | AID 602438, 2012;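 active = inhibition or corrected inhibition above about 18%, plus a signal ratio from 0.5 to 1.5, limit read from the data, passing the limit was not always enough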
# The depositor's hits bear a star; · = not tested or not shown.
SMILES,VLA-4 inh,A3A deaminase,A3G deaminase,beta cell repl,NRP1-CendR mod
CCOC(=O)c1ccc(NC(=O)c2ccccc2)cc1,-0.1,5.4,0.0,-2.7,23.1*
O=C(c1ccccc1-c1ccccc1)N1CCCCC1,2.3,-0.8,-4.1,-3.4,22.9*
O=C(NCc1ccc(F)cc1)c1cc(C2CCCCN2C(=O)CCCc2ccccc2)on1 (centres undefined),·,·,·,·,49.3*
COc1ccc(C2/C=C\CN(C(=O)C3CCCC3)CC(=O)N2Cc2ccc(F)cc2)cc1 (centres undefined),-8.3,-4.4,-11.7,-2.2,12.4
O=C(Cc1ccc(F)cc1)N1CCC(CC2CC(c3ccc(Cl)cc3)=NO2)(C(=O)NCC2CCCCC2)CC1 (centres undefined),-11.2,-0.5,-14.0,-8.8,24.6*
CC(C)CC(=O)Nc1ccc(C(=O)COC(=O)Cc2n[nH]c(=O)c3ccccc23)cc1,-6.4,5.4,0.6,-5.2,-24.2
CCCCCCCCCCCCCCCC[n+]1cccc2ccccc21,-23.5,62.2,44.0,-2.9,42.2*
CCOC(=O)[C@]12CCC=C1N(Cc1ccc3c(c1)OCO3)C(=O)[C@H](CC(=O)NCCCN1CCCC1=O)C2,·,·,·,·,6.1
COc1ccc(-n2nc(C(=O)NCC(=O)N(C)Cc3ccccc3)c3ccccc3c2=O)cc1OC,8.3,-2.6,-6.6,0.0,8.7
O=c1[nH]c2ccc(N/C(=N/S(=O)(=O)c3ccccc3)c3ccccc3)cc2[nH]1,4.4,-0.4,-2.8,1.2,21.4*
COc1ccccc1Nc1nn2c(=O)c3ccc(C(=O)N4CCC(C)CC4)cc3nc2s1,0.3,-3.7,-4.7,-3.3,24.6*
CCc1cc(C(=O)OC)c(NC(=O)CN2CCN(C(=O)c3ccco3)CC2)s1,3.4,1.8,0.7,2.1,25.6*
N=C1S/C(=C\c2ccc(-c3ccccc3C(=O)O)o2)C(=O)N1c1ccc2c(c1)OCO2,·,·,·,·,-50.7
CCCCn1c(N)c(N(CC(C)C)C(=O)COC(=O)Cc2cccc(OC)c2)c(=O)[nH]c1=O,3.7,-2.6,-4.8,-0.4,6.9
CC(C)(C)OC(=O)C[C@@H]1C/C=C\C[C@@H](CC(=O)NCCO)C(=O)NC[C@H](c2ccccc2)OC1=O,-13.9,0.9,-3.7,1.5,-5.6
Cc1cc(Br)cn2c(Cc3ccccc3)c(C3CCCCC3)nc12,·,·,·,·,12.8
O=C(Nc1ccccc1Cl)NC1(C(=O)NCc2cccnc2)CCCCC1,6.6,2.9,-1.0,0.0,24.7*
COc1cc(CNC(C)(C)CO)cc(Br)c1OCc1ccc(Cl)cc1,17.5,-2.5,-10.1,-7.0,29.8*
CN1CCN(C(=O)c2ccc(NS(=O)(=O)c3cccc([N+](=O)[O-])c3)cc2)CC1,·,-2.5,-9.9,0.0,-0.3
CSc1cccc(NC(=O)CN(C)S(=O)(=O)c2cnc[nH]2)c1,4.9,-0.8,-3.5,-2.6,1.4
CCC1=C(OC(=O)N(CC)CC)N2C(=O)OC(=NCc3ccccc3)[C@]2(C)[C@H]2C1=CC[C@H]1C(=O)N(CC)C(=O)[C@H]12,·,-3.1,-10.7,-1.7,10.1
COc1ccc(-c2csc(N)n2)cc1,19.4,-7.7,-8.4,-1.4,31.4*
Cc1nc(C)c(-c2csc(Nc3ccc(S(N)(=O)=O)cc3)n2)s1,3.8,-4.3,-4.5,0.1,8.1
Cc1ccc(C(=O)NCCCc2ccccc2)c(C)c1,11.0,0.1,-0.4,0.7,21.9*
COc1ccc(CNC(=O)C2CCN(S(=O)(=O)c3c(C)noc3/C=C/N(C)C)CC2)cc1,8.0,-3.5,-3.6,-2.6,-1.4
SMILES,VLA-4 inh,A3A deaminase,A3G deaminase,beta cell repl,NRP1-CendR mod
CC(C)c1ccc(CN(C(=O)c2cccs2)C2CCS(=O)(=O)C2)cc1 (centres undefined),5.4,4.5,-3.9,0.0,17.9*
O=C(Cc1ccc([N+](=O)[O-])cc1)Nc1cccc(C(=O)N2CCOCC2)c1,-7.5,-3.0,-5.8,-3.0,11.9
CCOC(=O)CN(C(=O)CSc1nnc(-c2ccc(OC)c(OC)c2)o1)c1ccccc1,3.2,-0.6,-2.0,0.7,31.0*
Cc1c(C)c2c(OCC(=O)N[C@@H](CC(C)C)C(=O)O)cc3c(c2oc1=O)CCC(C)(C)O3,18.1,3.2,-5.9,1.7,9.6
CCCCCCCCC[n+]1cccc2c3ccccc3ccc21,-13.5,1.1,1.2,-7.6,33.0*
O=C1C2C3CCCC3=C3CCCC3C2C(=O)N1c1cccc(Cl)c1 (centres undefined),-0.1,0.9,-5.8,-0.9,-14.9
CC(=O)N1CCN(C(=O)c2ccc3c(c2)OCCO3)CC1,0.8,1.6,-6.4,2.0,-1.1
CCC1=C(OC(=O)N(CC)CC)N2C(=O)OC(=NCC(=O)OC)[C@]2(C)[C@H]2C1=CC[C@H]1C(=O)N(CC(=O)OC)C(=O)[C@H]12,9.8,-3.6,-10.8,-6.0,24.1*
Cc1cc(Br)cn2c(Cc3ccsc3)c(C3CCCCC3)nc12,·,·,·,·,35.1*
Cc1ccc(-n2ccnc2SCC(=O)O)c(C)c1,2.5,5.5,0.8,-5.0,31.0*
O=C1N=C(N2C=CC(=C3C=CNC=C3)C=C2)/C(=C/N=NC(=O)c2ccccc2O)S1,-1.5,7.8,7.9,-1.6,41.4*
Cc1cc(C(=O)Nn2c(C)nc3ccccc3c2=O)ccc1[N+](=O)[O-],-9.9,-0.6,-6.2,2.4,7.5
O=C(CC12CC3CC(CC(C3)C1)C2)N/N=C/c1ccncc1,28.3,3.5,-2.4,0.0,18.3*
Cc1ccc2c(c1)-c1cc(C)nn1C(c1sccc1C)N2 (centres undefined),4.4,-1.1,-1.8,-4.0,27.2*
Cc1cc(C)n(CC2CC(=O)N(c3ccccc3)C2=O)n1 (centres undefined),16.5,-0.5,-0.6,-2.3,29.2*
O=C(c1ccccc1F)N1CCN(Cc2ccccc2F)CC1,10.4,-0.8,-3.7,-1.9,29.1*
Cc1ccccc1NC(=S)NCc1ccc2c(c1)cc(C)n2C,7.5,-5.3,-3.6,-7.2,10.5
Cc1c(Br)c([N+](=O)[O-])nn1CC(=O)NCc1cccs1,-7.5,-2.6,-3.9,-2.7,25.4*
CN(C)CCn1c(=O)n(-c2ccc(F)cc2)c(=O)c2c3c(sc21)CCCCC3,-0.5,3.2,-4.1,-0.7,34.8*
CC1CN(c2nc3ccccc3nc2SCC(=O)Nc2cccc(C(F)(F)F)c2)CC(C)O1 (centres undefined),25.3,-1.8,-4.2,-7.8,-4.6
CC1(OC(=O)CCc2ccccc2)C(=O)C=C2C=C(c3ccc(C#N)cc3)N(C3CCCC3)C=C2C1=O (centres undefined),19.4,-7.2,-12.6,-1.8,30.3*
O=C(COC(=O)c1ccc(F)cc1F)NCCNC(=O)COC(=O)c1ccc(F)cc1F,21.7,-4.6,-8.7,0.7,17.0
C=CCn1c(C(c2ccccc2)c2ccccc2)n[nH]c1=S,8.5,-1.9,-0.1,0.0,5.1
